Inconclusive results are not listed. The source made the active and inactive calls. Calls come from the whole dose curve.
% is set by controls: 0 for no effect and ±100 for the full control effect; potency is the fitted concentration of half-maximal effect.

In the assay the target is Atrial natriuretic peptide receptor 1 (Homo sapiens) (UniProt P16066). As to the kind of experiment: Natriuretic polypeptide receptor (hNpr1) antagonism - Pilot CMLD screen (AID 1347052). The note with it: HEK293 hNpr1 GloSensor cGMP luminescence, ANP-stimulated; series mostly up to 9.22 µM; activity change, negative = inhibition: at the top concentration. The protocol: In order to identify small molecular compounds that inhibit the hNpr1 receptor we developed a high-throughput assay to measure inhibition of the guanylate cyclase activity of the receptor. cGMP production was measured using a circular permutated Firefly luciferase (FLuc) enzyme functionally linked to the cGMP binding domain of human phosphodiesterase 5 (GloSensor technology pGS-40F, (Fan, F. et al. 2008). The cGMP-sensor was expressed in human embryonic kidney 293 (HEK-293) cells and FLuc activity was measured after stimulation with hNrp agonist peptide. hNrp agonists activates the receptor's associated guanylyl cyclase (GC) domain producing cGMP which then binds to the GloSensor resulting in FLuc activation, the enzymatic activity of which can be measured as bioluminescence with addition of luciferin substrate.
Chain of Atrial natriuretic peptide receptor 1 (Homo sapiens) (P16066 whole entry, looked up, the tested form may be a part): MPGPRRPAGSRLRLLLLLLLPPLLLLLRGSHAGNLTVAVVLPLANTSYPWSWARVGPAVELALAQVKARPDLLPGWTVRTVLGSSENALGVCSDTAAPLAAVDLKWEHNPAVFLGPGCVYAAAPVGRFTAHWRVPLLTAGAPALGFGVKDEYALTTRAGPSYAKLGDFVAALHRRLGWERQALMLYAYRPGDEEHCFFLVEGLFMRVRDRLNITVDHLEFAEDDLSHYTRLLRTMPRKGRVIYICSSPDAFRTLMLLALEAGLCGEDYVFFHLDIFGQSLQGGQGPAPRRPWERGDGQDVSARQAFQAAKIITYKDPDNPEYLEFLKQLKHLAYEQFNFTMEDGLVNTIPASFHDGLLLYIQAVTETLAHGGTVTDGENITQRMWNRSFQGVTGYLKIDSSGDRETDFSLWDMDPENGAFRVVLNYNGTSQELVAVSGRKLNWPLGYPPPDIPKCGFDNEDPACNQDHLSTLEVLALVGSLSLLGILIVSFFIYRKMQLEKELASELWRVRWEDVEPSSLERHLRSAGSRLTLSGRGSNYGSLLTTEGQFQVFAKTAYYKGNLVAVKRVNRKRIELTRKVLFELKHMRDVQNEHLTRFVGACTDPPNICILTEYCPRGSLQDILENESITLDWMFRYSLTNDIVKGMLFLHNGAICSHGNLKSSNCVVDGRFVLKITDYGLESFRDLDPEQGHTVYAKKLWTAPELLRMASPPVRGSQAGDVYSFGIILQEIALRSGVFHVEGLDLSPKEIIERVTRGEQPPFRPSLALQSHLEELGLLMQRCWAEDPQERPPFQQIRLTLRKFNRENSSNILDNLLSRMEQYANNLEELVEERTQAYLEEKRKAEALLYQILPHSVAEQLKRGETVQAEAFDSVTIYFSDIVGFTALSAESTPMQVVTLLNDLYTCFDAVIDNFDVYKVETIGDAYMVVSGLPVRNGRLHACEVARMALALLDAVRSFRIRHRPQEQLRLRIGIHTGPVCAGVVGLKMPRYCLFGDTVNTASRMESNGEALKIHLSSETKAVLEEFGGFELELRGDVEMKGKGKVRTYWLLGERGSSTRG
This assay was initially piloted by testing with a small library of specialty compounds.
PROTOCOL TABLES (as described by Inglese J, Shamu CE and Guy RK. 2007)
SEQUENCE No. (e.g., 1, 2, 3, etc.); […] (e.g., Cells, Incubation, Reagent, etc.); VALUE and DESCRIPTION.
1. Cells. Seed 1500 HEK293 cGMP-sensor cells expressing hNpr1 per well in 4uL into Greiner 1536-well white/solid bottom high base, tissue culture-treated plates.
2. Incubation. Incubate plated cells at 37C in 5% CO2, 95% RH overnight.
3. Reagent. Add 1uL per well GloSensor reagent from Promega (2% final concentration) or CO2 independent media vehicle control to respective columns of Greiner 1536-well plates.
4. Incubation. Incubate plated cells at room temperature for 2 h, protect from light.
5. Compounds. Library compounds and A-71915 control added at 23 nL per well, transferred by Pin Tool.
6. Incubation. Incubate plated cells for 30 min. at room temperature, protect from light.
7. Detector. GloSensor baseline pre-read luminescence measured using CCD-based camera (Viewlux).
8. Compound. Add 1uL of hNppA peptide to 0.1 nM final concentration to stimulate hNpr1 or CO2 independent media as vehicle control.
9. Incubation. Incubate treated cells at room temperature for 20 min., protect from light.
10. Detector. GloSensor post-hNppA luminescence measured using CCD-based camera (Viewlux).
NOTES (numbers refer to Sequence numbers above)
1. HEK293 cells expressing hNpr1 and GIP/pGS-40F grown to 85-95% confluence (48-72 h) in T175 culture flasks (CO2 independent media supplemented with 10% FBS, 1% Pen/Strep antibiotics and 1 ug/mL puromycin). Trypsinize and harvest cells from T175 culture flasks and filter through 40 um cell strainer. Cells counted with Invitrogen Countess (30,000,000 - 50,000,000 cells/flask). Cells diluted to a final concentration of 375 cells/uL in CO2 independent media and a Millipore multidrop used to dispense 1500 cells per well (4uL/well) into 13 1536-well Greiner White/Solid bottom, high base tissue-culture treated (TC) plates and one Aurora 1536-well Black/Clear bottom, low base, TC plate (for visual inspection of cell health throughout the duration of the assay).
2. Cells incubated overnight at ambient temperature, 24 h. at 37C in 95% RH incubator protected from light, covered with metal lid with gas-exchange holes.
3. Prepare GloSensor Reagent (Promega): Reconstitute GloSensor luciferase substrate by adding 8.2mL Hepes buffer to 250mg substrate, mix well, protect from light and stored at -80C. Prepare a fresh 12% GloSensor solution in CO2 independent supplemented plating media (see above). Mix well and store at ambient temperature, protected from light. 1uL 12% GloSensor Luciferase Reagent added (2% final concentration) to respective columns of 13 x 1536-well Greiner plate with BioRaptr, 1uL CO2 independent plating media added to respective columns as vehicle control with BioRaptr.
4. Cells incubated for 2 h. at ambient temperature, protected from light with metal lid with gas-exchange holes.
5. A-71915 stock solution prepared (10 mM in DMSO). […]
For the compound `O=C(NN=C1C[C@@H](O)[C@H](O)[C@H]2[C@@H]3C(=O)N(c4cccc(Oc5ccccc5)c4)C(=O)[C@@H]3CC[C@H]12)OCc1ccccc1`, the “activity change, negative = inhibition” value is 10% (inactive).

Take `C=CCCN1C(=O)NC(c2ccccc2)C(C(=O)OC)=C1C` (stereo not given): the “activity change, negative = inhibition” value is -5.41% (inactive).

In the case of `CC#CCN1c2ccccc2[C@]23CCC(=O)N(Cc4cccc(C(F)(F)F)c4)C2=NC(C(=O)OC)=C(C(=O)OC)[C@H]13`, the “activity change, negative = inhibition” value was -0.0689% (inactive).

As for `COC1=C[C@H](C(=O)NCc2ccccn2)[C@H](C)[C@@H](c2ccccc2)CC1=O`, the “activity change, negative = inhibition” value was -0.0651% (inactive).

Take `COc1cccc([C@H]2NC(=O)CC=C[C@H](C)[C@@H](c3cccc(OC)c3)NC(=O)CC=C[C@H]2C)c1`: the “activity change, negative = inhibition” value was 1% (inactive).

With `COC(=O)CC=C[C@@H](C)[C@H](NC(=O)OCC(Cl)(Cl)Cl)c1ccc2ccccc2c1`, the “activity change, negative = inhibition” value was 0.482% (inactive).

Take `Cc1ccccc1Nc1oc(-c2ccccc2)nc1CCc1ccccc1`: the “activity change, negative = inhibition” value is -1.34% (inactive).

`O=C1[C@H]2[C@@H]3[C@@H](O)[C@H](O)CC(=NOCc4ccccc4)[C@H]3CC[C@H]2C(=O)N1Cc1ccc2c(c1)OCO2`: the “activity change, negative = inhibition” value was -0.16% (inactive).

In the case of `C=CCN1C(=O)CC[C@@]23C1=NC(C(=O)OC)=C(C(=O)OC)[C@@H]2N(CC=C)c1ccccc13`, the Potency is 2370 nM (active).

As to `COC1=C[C@H](C(=O)N2CCCC2)[C@H](C)[C@@H](c2ccccc2)CC1=O`, the “activity change, negative = inhibition” value is 12.9% (inactive).

Turning to `CC(Nc1oc(-c2ccccc2)nc1-c1cccc2ccccc12)c1ccccc1` (stereo not given), the Potency result was “inactive”.

Take `C=C(Br)CO[C@@H]1C=C[C@@H](c2ccccc2)O[C@@H]1COC`: the “activity change, negative = inhibition” value was 1.6% (inactive).

For `COCc1cc2cc3c(cc2c2c(C(=O)OC)c(C(=O)OC)c(C(=O)OC(C)(C)C)n12)OCO3`, the Potency is 3350 nM (active).

In the case of `COC(=O)[C@@]1(C=C2c3ccc(OC)cc3[C@@H](OC)[C@@H]2C)[C@@H]2C=CC[C@@H]21`, the “activity change, negative = inhibition” value was -5.5% (inactive).

Regarding `CC(=O)OC[C@H]1O[C@H](CCON=C(C)CCC(=O)OC[C@H]2O[C@H](C#Cc3ccccc3)C=C[C@H]2Oc2ccc(C)cc2)C=C[C@H]1OC(C)=O`, the “activity change, negative = inhibition” value was -0.907% (inactive).

In the case of `N#Cc1ccc2c(c1)C[C@]1(c3ccsc3)Oc3c(c(=O)oc4ccccc34)[C@H]2O1`, the “activity change, negative = inhibition” value was 3.07% (inactive).

Take `O=C(NN=C1C[C@@H](O)[C@H](O)[C@H]2[C@@H]3C(=O)N(Cc4ccc5c(c4)OCO5)C(=O)[C@@H]3CC[C@H]12)OCc1ccccc1`: the “activity change, negative = inhibition” value is 13.5% (inactive).

Take `COC(=O)CC=C1c2ccc(F)cc2[C@@H](OC)[C@@H]1C`: the “activity change, negative = inhibition” value is 2.43% (inactive).

Consider `COC(=O)C1=C(C)N(Cc2ccco2)C(=O)NC1c1ccc(Br)cc1` (stereo not given), for which the “activity change, negative = inhibition” value is -5.25% (inactive).

Take `C#CCN1C(=O)CC[C@@]23C1=NC(C(=O)OC)=C(C(=O)OC)[C@@H]2N(Cc1ccccc1)c1ccccc13`: the “activity change, negative = inhibition” value is 2.33% (inactive).

For the compound `C[C@H]1C[C@@H](C)O[C@@]2(C1)C(=O)N(CC1CC1)c1ccccc12`, the “activity change, negative = inhibition” value was -3.01% (inactive).

Take `C=C1C2c3ccccc3C(CC2(C)O[Si](C)(C)C)N1C(=O)OC` (stereo not given): the “activity change, negative = inhibition” value was 1.17% (inactive).

For `COc1ccc(-c2nc3c(c4c2C[C@H](c2ccccc2)OC4)CN(S(=O)(=O)c2ccc(NC(C)=O)cc2)CC3)c(C)c1`, the “activity change, negative = inhibition” value was 0.47% (inactive).

As for `O=C1c2ccccc2C(=O)N1CCCC[C@]12Cc3c(ccc4ccccc34)[C@H](O1)c1c(cc(-c3ccccc3)oc1=O)O2`, the “activity change, negative = inhibition” value is -3.16% (inactive).

In the case of `Cc1cc2c(c(=O)o1)[C@H]1O[C@](CCCCN3C(=O)c4ccccc4C3=O)(Cc3cc(C#N)ccc31)O2`, the “activity change, negative = inhibition” value is 5.87% (inactive).

As to `C=COC[C@@H]1CN2[C@H](c3ccc(Br)cc3)[C@H](C)CC[C@H]2C(=O)O1`, the “activity change, negative = inhibition” value is -1.1% (inactive).

With `CC12C=C(C=CCCc3ccco3)C(C)(C1)C(CCc1ccco1)CC2=O` (stereo not given), the “activity change, negative = inhibition” value is 4.54% (inactive).

With `C[C@H]1COc2c(N3CCN(C)CC3)c(F)cc3c(=O)c(C(=O)NCc4ccco4)cn1c23`, the “activity change, negative = inhibition” value is 2.83% (inactive).

On to `COC(=O)C1=C[C@@]2(c3ccc(F)cc3[C@@H](OC)[C@@H]2C)[C@@H]2C=C[C@H]1C2`, for which the “activity change, negative = inhibition” value is 6.92% (inactive).

As for `C[C@H]1CC[C@H]2C(=O)N(Cc3ccc(Cl)cc3)C[C@@H](O)CN2[C@H]1c1ccc(Br)cc1`, the “activity change, negative = inhibition” value was -2.83% (inactive).

As to `COc1ccc2c(c1)O[C@H](c1ccc3c(c1)OCO3)[C@@H](OC(=O)N[C@H]1CCCc3ccccc31)C2=O`, the “activity change, negative = inhibition” value is -9.9% (inactive).

As for `CC1=CC[C@@H](COc2ccccc2)O[C@@]2(C1)C(=O)N(Cc1ccccc1C(F)(F)F)c1ccccc12`, the “activity change, negative = inhibition” value is 6.47% (inactive).

Take `COC(=O)N1C2CC3(C)C=C(C)OC1(C)C3c1ccccc12` (stereo not given): the “activity change, negative = inhibition” value is 1.53% (inactive).

On to `C#CCCOC(=O)N1C2=NC(C(=O)OC)=C(C(=O)OC)[C@@H]3N(CC=C)c4ccccc4[C@]23C[C@H]1C(=O)OC`, for which the “activity change, negative = inhibition” value was -3.55% (inactive).

Take `C#CCCOC(=O)N1C2=NC(C(=O)OC)=C(C(=O)OC)[C@@H]3Nc4ccccc4[C@]23C[C@H]1C(=O)OC`: the “activity change, negative = inhibition” value is 1.14% (inactive).

For the compound `CCN1C(=NCc2cccc(C(F)(F)F)c2)NC(c2cccc(C(F)(F)F)c2)C(C(=O)OC)=C1C` (stereo not given), the “activity change, negative = inhibition” value was -0.789% (inactive).

In the case of `C#CCOCC#CC[C@@]1(C(=O)OC)C=C[C@@H](C)[C@H](c2ccccc2Br)N1C(=O)C(F)(F)F`, the “activity change, negative = inhibition” value is -5.23% (inactive).

Turning to `COC(=O)c1c(C(=O)OC)c2c3ccccc3cc(C3CC3)n2c1C(=O)OC`, the “activity change, negative = inhibition” value was -0.855% (inactive).

Take `COc1ccc(COC(=O)NN=C2C[C@@H](O)[C@@H](O)[C@@H]3[C@H]4C(=O)N(c5cccc(Oc6ccccc6)c5)C(=O)[C@@H]4CC[C@H]23)cc1`: the “activity change, negative = inhibition” value is 2.23% (inactive).

`Cc1ccccc1Nc1oc(-c2ccccc2)nc1-c1ccccc1F`: the “activity change, negative = inhibition” value was 11.1% (inactive).

These data come from PubChem BioAssay (NCATS).
